Measurements taken from the supplement of paper PMC9794691.

Each molecule was assayed on PC9 (assay: area under confluence curve of compound monotherapy; compare to DMSO control AUC of the same experiment (AUC (confluence x time, arbitrary))). Settings: 100 nM; DMSO control AUC in same experiment: 21913.
Protocol: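 compare to DMSO control AUC of the same experiment; Monotherapy arm of the osimertinib DTP screen: EGFR-mutant NSCLC cells were treated with the test compound alone at a fixed dose (highest dose with <50% inhibition of parental cells, or 1 uM), then switched to drug-free medium at the DTP stage. IncuCyte confluence was tracked and AUC computed in Prism. AUC scale depends on experiment duration, so each row carries the same-experiment DMSO control AUC (monotherapy activity = DMSO AUC minus monotherapy AUC). The monotherapy value is shared between screen formats.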
`Nc1ccc(/C=C/C(=O)NCc2cc3cc(-c4ccc(C(=O)N5CCC(F)(F)CC5)cc4)cc(-c4ccc(F)cc4)c3o2)cn1` was tested, and the “area under confluence curve” value was 22800.

Same assay, conditions: 100 nM; DMSO control AUC in same experiment: 27958
`COC(=O)c1ccc([C@H]2c3[nH]c4ccccc4c3C[C@H](C(=O)OC)N2C(=O)CCl)cc1` was tested, and the “area under confluence curve” value was 27800.

Same assay, conditions: 100 nM; DMSO control AUC in same experiment: 28334
In the case of `CNC(=O)c1cccc(-c2ccc3c(N4CCOC[C@@H]4C)nc(N4CCOC[C@@H]4C)nc3n2)c1`, the “area under confluence curve” value was 24900.

Same assay, conditions: 100 nM; DMSO control AUC in same experiment: 30326
`COC(=O)c1ccc([C@H]2c3[nH]c4ccccc4c3C[C@H](C(=O)OC)N2C(=O)CCl)cc1` was tested, and the “area under confluence curve” value was 27300.

Same assay, conditions: 100 nM; DMSO control AUC in same experiment: 31219
For `COC[C@H]1Cn2cc(-c3nc(Nc4ccnn4C)ncc3C)nc2C(=O)N1Cc1ccc(F)c(F)c1`, the “area under confluence curve” value was 30900.

Same assay, conditions: 100 nM; DMSO control AUC in same experiment: 44384
`O=C(NC[C@H](O)CN1CCc2ccccc2C1)c1ccnc(NC2CCC2)c1` was tested, and the “area under confluence curve” value was 43300.

Same assay, conditions: 100 nM; DMSO control AUC in same experiment: 45737
`COC(=O)c1ccc([C@H]2c3[nH]c4ccccc4c3C[C@H](C(=O)OC)N2C(=O)CCl)cc1` was tested, and the “area under confluence curve” value was 46100.

Same assay, conditions: 100 nM; DMSO control AUC in same experiment: 49189
For `COC[C@H]1Cn2cc(-c3nc(Nc4ccnn4C)ncc3C)nc2C(=O)N1Cc1ccc(F)c(F)c1`, the “area under confluence curve” value was 46200.

Same assay, conditions: 300 nM; DMSO control AUC in same experiment: 19507
`CN1CCN(CCOc2cc(OC3CCOCC3)c3c(Nc4c(Cl)ccc5c4OCO5)ncnc3c2)CC1` [Saracatinib] was tested, and the “area under confluence curve” value was 16000.

Same assay, conditions: 300 nM; DMSO control AUC in same experiment: 22064
With `CN(C)CCCOc1ccc(-c2ccc3ncc4c(c3c2)n(C2CCOCC2)c(=O)n4C)cn1` the “area under confluence curve” value was 22000.

Same assay, conditions: 300 nM; DMSO control AUC in same experiment: 28243
With `CN1CCN(CCOc2cc(OC3CCOCC3)c3c(Nc4c(Cl)ccc5c4OCO5)ncnc3c2)CC1` [Saracatinib] the “area under confluence curve” value was 24000.

Same assay, conditions: 300 nM; DMSO control AUC in same experiment: 28684
For `Cc1c[nH]c2nc(Nc3ccc(N4CCN(C)CC4)c(F)c3)nc(-c3cccc(CC#N)c3)c12`, the “area under confluence curve” value was 21400.

Same assay, conditions: 300 nM; DMSO control AUC in same experiment: 29563
For `CN(C)CCCOc1ccc(-c2ccc3ncc4c(c3c2)n(C2CCOCC2)c(=O)n4C)cn1`, the “area under confluence curve” value was 30100.

Same assay, conditions: 300 nM; DMSO control AUC in same experiment: 30008
With `Cc1c[nH]c2nc(Nc3ccc(N4CCN(C)CC4)c(F)c3)nc(-c3cccc(CC#N)c3)c12` the “area under confluence curve” value was 29700.

Same assay, conditions: 300 nM; DMSO control AUC in same experiment: 30578
With `NC1(C(=O)N[C@@H](CCO)c2ccc(Cl)cc2)CCN(c2nc[nH]c3nccc2-3)CC1` [Capivasertib] the “area under confluence curve” value was 29000.

Same assay, conditions: 300 nM; DMSO control AUC in same experiment: 30604
With `CN(C)CCCOc1ccc(-c2ccc3ncc4c(c3c2)n(C2CCOCC2)c(=O)n4C)cn1` the “area under confluence curve” value was 30300.

Same assay, conditions: 300 nM; DMSO control AUC in same experiment: 31840
For `NC1(C(=O)N[C@@H](CCO)c2ccc(Cl)cc2)CCN(c2nc[nH]c3nccc2-3)CC1` [Capivasertib], the “area under confluence curve” value was 30700.

Same assay, conditions: 300 nM; DMSO control AUC in same experiment: 43316
In the case of `Cc1c[nH]c2nc(Nc3ccc(N4CCN(C)CC4)c(F)c3)nc(-c3cccc(CC#N)c3)c12`, the “area under confluence curve” value was 33700.
In the case of `NC1(C(=O)N[C@@H](CCO)c2ccc(Cl)cc2)CCN(c2nc[nH]c3nccc2-3)CC1` [Capivasertib], the “area under confluence curve” value was 42700.

Same assay, conditions: 300 nM; DMSO control AUC in same experiment: 88996
`CN(C)C(=O)c1cc2cnc(Nc3ccc(N4CCNCC4)cn3)nc2n1C1CCCC1` [Ribociclib] was tested, and the “area under confluence curve” value was 88200.

Same assay, conditions: 1000 nM; DMSO control AUC in same experiment: 20567
With `Cc1nc(N2CCC3(CC2)CO[C@@H](C)[C@H]3N)c(CO)nc1-c1cccc(Cl)c1Cl` the “area under confluence curve” value was 20500.

Same assay, conditions: 1000 nM; DMSO control AUC in same experiment: 21594
`O=C([C@@H](Cc1cccc(C(F)(F)F)c1)NS(=O)(=O)c1cc(F)c2c(c1)CCNC2)N1CCCC1` was tested, and the “area under confluence curve” value was 20800.

Same assay, conditions: 1000 nM; DMSO control AUC in same experiment: 21678
For `Cc1nc(N2CCC3(CC2)CO[C@@H](C)[C@H]3N)c(CO)nc1-c1cccc(Cl)c1Cl`, the “area under confluence curve” value was 22100.

Same assay, conditions: 1000 nM; DMSO control AUC in same experiment: 22064
`O=C(c1cc(Cc2n[nH]c(=O)c3ccccc23)ccc1F)N1CCN(C(=O)C2CC2)CC1` [Olaparib] was tested, and the “area under confluence curve” value was 20000.
`CCc1cc2c(cc1N1CCC(N3CCOCC3)CC1)C(C)(C)c1[nH]c3cc(C#N)ccc3c1C2=O` [Alectinib] was tested, and the “area under confluence curve” value was 16200.

Same assay, conditions: 1000 nM; DMSO control AUC in same experiment: 26668
For `COc1ccc(CCc2nc3cc(-c4c(C)noc4C)ccc3n2C[C@H](C)N2CCOCC2)cc1Cl`, the “area under confluence curve” value was 28400.

Same assay, conditions: 1000 nM; DMSO control AUC in same experiment: 28684
For `C[C@@H](Nc1cc(F)cc(F)c1)c1cc(C(=O)N(C)C)cc2c(=O)cc(N3CCOCC3)oc12`, the “area under confluence curve” value was 28100.
With `COc1cc2nc(C)nc(N[C@H](C)c3cc(N)cc(C(F)(F)F)c3)c2cc1O[C@H]1CCOC1` the “area under confluence curve” value was 28300.

Same assay, conditions: 1000 nM; DMSO control AUC in same experiment: 30578
For `C[C@@H](Nc1cc(F)cc(F)c1)c1cc(C(=O)N(C)C)cc2c(=O)cc(N3CCOCC3)oc12`, the “area under confluence curve” value was 29100.
For `Cc1[nH]nc(C(F)(F)F)c1Cc1sc2c(c1C(=O)N1C[C@](C)(O)CO1)c(=O)n(C)c(=O)n2C(C)C`, the “area under confluence curve” value was 30100.

Same assay, conditions: 1000 nM; DMSO control AUC in same experiment: 30580
With `C[C@@H](Nc1cc(F)cc(F)c1)c1cc(C(=O)N(C)C)cc2c(=O)cc(N3CCOCC3)oc12` the “area under confluence curve” value was 28800.
For `CS(=O)(=O)N1CCN(Cc2cc3nc(-c4cccc5[nH]ncc45)nc(N4CCOCC4)c3s2)CC1`, the “area under confluence curve” value was 24700.

Same assay, conditions: 1000 nM; DMSO control AUC in same experiment: 30604
In the case of `O=C(c1cc(Cc2n[nH]c(=O)c3ccccc23)ccc1F)N1CCN(C(=O)C2CC2)CC1` [Olaparib], the “area under confluence curve” value was 30200.

Same assay, conditions: 1000 nM; DMSO control AUC in same experiment: 31219
For `CN(C)C/C=C/C(=O)Nc1ccc(C(=O)Nc2cccc(Nc3ncc(Cl)c(-c4c[nH]c5ccccc45)n3)c2)cc1`, the “area under confluence curve” value was 31000.

Same assay, conditions: 1000 nM; DMSO control AUC in same experiment: 31840
In the case of `CCOC(=O)c1ccnc(CNCC(=O)N(CC)CCN(C)C)c1`, the “area under confluence curve” value was 30800.

Same assay, conditions: 1000 nM; DMSO control AUC in same experiment: 43316
`C[C@@H](Nc1cc(F)cc(F)c1)c1cc(C(=O)N(C)C)cc2c(=O)cc(N3CCOCC3)oc12` was tested, and the “area under confluence curve” value was 42700.
`C[C@@H](c1ccc2nccn2c1)n1nnc2ncc(-c3cnn(C)c3)nc21` [Savolitinib] was tested, and the “area under confluence curve” value was 43600.

Same assay, conditions: 1000 nM; DMSO control AUC in same experiment: 45737
`Cc1onc(C(=O)N2CCN(C(c3ccc(Cl)cc3)c3ccc(Cl)cc3)CC2)c1[N+](=O)[O-]` was tested, and the “area under confluence curve” value was 46500.

Same assay, conditions: 1000 nM; DMSO control AUC in same experiment: 48219
In the case of `COc1ccc(CCc2nc3cc(-c4c(C)noc4C)ccc3n2C[C@H](C)N2CCOCC2)cc1Cl`, the “area under confluence curve” value was 49000.

Same assay, conditions: 1000 nM; DMSO control AUC in same experiment: 72888
For `COc1ccc(CCc2nc3cc(-c4c(C)noc4C)ccc3n2C[C@H](C)N2CCOCC2)cc1Cl`, the “area under confluence curve” value was 72800.
